# Test results from PubChem BioAssay (NCI).
# The panel holds about 83,000 compounds, 20% with a hit somewhere; the sample as a whole holds those more often.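 How to read the values: 0–100, growth inhibition (40 = 60% inhibited); 0, no net growth; -100 to 0, cell death (-40 = 40% of starting cells died; -100 = all dead).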 A number with no mark means an inactive call. Calls of active or inactive are those of the source. The calls were made as follows: active = growth percent below 10; inactive = the rest.
# Tests used:
# Test in all cases: NCI-60 one-dose screen, 48 h (100 = growth as untreated, 0 = no growth, -100 = all killed)
# Conditions in all cases: 10 µM unless noted
# [1] = tested on: DU-145 prostate
# [2] = tested on: K-562 leukemia
# [3] = tested on: MALME-3M melanoma
# [4] = tested on: MDA-MB-231 breast
# [5] = tested on: RXF 393 renal
# [6] = tested on: SF-268 CNS
# [7] = tested on: SF-295 CNS
# [8] = tested on: SF-539 CNS
# [9] = tested on: UACC-257 melanoma
# [10] = tested on: M14 melanoma
SMILES,growth [1],growth [2],growth [3],growth [4],growth [5],growth [6],growth [7],growth [8],growth [9],growth [10]
CCn1c2ccccc2c2cc(C(O)c3cccc4ncccc34)ccc21 (stereo not given),8.08% (active),8.65% (active),57.7%,24.3%,40.6%,28.6%,18.4%,6.53% (active),70.8%,-4.81% (active)
CC(=O)c1c(/C=C/c2ccc(C)cc2)c2ccccc2[nH]c1=O,94.9%,90.6%,121%,91.7%,104%,75.5%,103%,86.2%,81.1%,104%
O=[N+]([O-])c1ccc(N/N=C\c2cc(Cl)ccc2O)nc1,39.4%,17.8%,25.6%,48.8%,50.2%,33.3%,29.9%,29.8%,30.2%,17.1%
Nc1nc(=O)n([C@H]2CC=C(CO)O2)cc1F,107%,96.5%,97.9%,101%,99.3%,99.3%,102%,107%,95.4%,105%
C=C(c1ccc(C(=O)O)c(F)c1)c1cc2c(cc1C)C(C)(C)C=CC2(C)C,94.7%,73.9%,54.4%,88%,96.9%,74.3%,66.5%,72.2%,80.5%,91.1%
COc1cc(/C=N/NC(=O)c2ccc3nc(-c4ccc(Cl)cc4)[nH]c3c2)cc(OC)c1OC,97.4%,32.7%,28.4%,103%,36.3%,79.7%,44%,43.8%,54.3%,42%
COc1cccc(CNc2nnc(C)c(C)n2)c1O,108%,102%,108%,96.3%,123%,100%,97%,99.7%,95%,101%
Nc1nc(N)c2c(n1)NC(c1cccc(Nc3ccnc4cc(C(F)(F)F)ccc34)c1)CC(c1ccc(Cl)cc1)=N2 (stereo not given),69.5%,10.5%,50.8%,54.4%,37.6%,55.2%,48.4%,80.8%,87.3%,29.7%
C=CCn1c(SCC(=O)Nc2ccc(C(=O)/C=C/c3ccc(Cl)cc3)cc2)nnc1-c1ccc(Cl)c(Cl)c1,92.2%,50.4%,85.2%,85.2%,75.1%,80.4%,93.9%,87%,93.9%,80.1%
COc1cccc2cc(N(C)c3ncnc4ccccc34)ccc12,10.3%,9.92% (active),39.4%,31.3%,25.9%,30.2%,11%,-28.5% (active),25.3%,14.3%
COc1cccc(C(=O)Nc2cccc(NC(=O)c3ccccn3)c2)c1,109%,90.5%,94.4%,105%,115%,96.9%,91.6%,104%,109%,87.9%
COC(CCP(=O)(c1ccccc1)c1ccccc1)(C(=O)c1ccccc1)c1ccccc1 (stereo not given),111%,9.03% (active),96.3%,73.6%,76.2%,86.1%,32.1%,87.2%,64.3%,63%
Brc1ccc(-c2nn(-c3ccccc3)cc2-c2nn[nH]n2)s1,108%,87.2%,103%,87.3%,100%,92.8%,82.6%,91.4%,98%,96.9%
N#C/C(Sc1nc2sc3c(c2c(=O)n1Cc1ccccc1)CCCC3)=C1/SC=C(c2ccc(Cl)cc2)N1c1ccccc1,119%,82.5%,89.8%,86.4%,90.9%,78%,88.9%,72.3%,108%,90.5%
CN1CCN(Cn2nc(-c3cc(Cl)cc(Cl)c3Cl)oc2=S)CC1,108%,68.8%,101%,94.4%,99.5%,109%,87.7%,106%,77.8%,107%
CNC(=O)c1cc(Oc2ccc3nc(NC(=O)c4cc(C(F)(F)F)cc(C(F)(F)F)c4)sc3c2)ccn1,27.5%,13.3%,2.93% (active),8.74% (active),-3.77% (active),23.6%,3.03% (active),19.1%,0.459% (active),22%
C/C(=N\NC(=O)c1ccc(C(C)(C)C)cc1)c1ccc(O)cc1O,29.3%,12.9%,28.4%,37.4%,-9.15% (active),27.6%,16.2%,14.7%,8.32% (active),23%
CO[C@]12C=C/C(=C(/C(=O)OCc3cccnc3)C(=O)CCCCCCCC[C@]3(OC)C=C/C(=C(/C(=O)OCc4cccnc4)C(=O)CCCCCCCC1)O3)O2,-95.3% (active),0.254% (active),-38.4% (active),-38.3% (active),-75.4% (active),-72.1% (active),-79.1% (active),-55.2% (active),-43.2% (active),-47% (active)
CCCN1C2CCC1/C(=C\c1ccc(OC)cc1)C(=O)/C2=C/c1ccc(OC)cc1,90%,35.6%,57.5%,74.9%,92.4%,83.9%,76.7%,105%,44.4%,62.1%
Cc1c(C)c2c(c(C)c1OC(=O)CCC(=O)[O-])CCC(C)(CCCCCCCCCCC[P+](c1ccccc1)(c1ccccc1)c1ccccc1)O2 (stereo not given),-54.1% (active),6.14% (active),-83.6% (active),-34.2% (active),-78.3% (active),-61.3% (active),-87.4% (active),-69.1% (active),-54.2% (active),-60.3% (active)
CC(C)CCc1nc2ccc(NCc3ccc(OCCN4CCC(C)CC4)cc3)cc2[nH]1,89.4%,20.4%,32%,59.8%,61.6%,79.9%,90.4%,58%,96.3%,33.2%
O=CN1N=C(c2cccc(Nc3ccncc3)c2)CC1c1ccc2c(c1)OCO2 (stereo not given),104%,64.7%,86.7%,103%,100%,91.9%,91.9%,95.3%,80.1%,96.4%
CCCCCN(CCCCC)CC(O)c1c(Cl)ccc2ccccc12 (stereo not given),69.4%,61.7%,94.7%,39.7%,63.1%,84.7%,71.7%,64.2%,83.1%,72.2%
O=C(/C=C/c1ccc([N+](=O)[O-])cc1)c1cccc(Nc2nc(Nc3ccccc3)nc(Nc3ccccc3)n2)c1,77.3%,60.8%,87.5%,70.9%,-39.7% (active),85.5%,79.7%,74.7%,98.7%,74.5%
O=C1/C(=C/c2cccc(Br)c2)COc2ccc(O)c(O)c21,-7.02% (active),10.3%,-44.9% (active),-26.7% (active),-56.5% (active),-23.9% (active),34.8%,-85.4% (active),10.9%,-5.09% (active)
C=C(CNCCO)[C@@H]1CC[C@]2(CO)CC[C@]3(C)[C@H](CC[C@@H]4[C@@]5(C)CCC(NCCO)C(C)(C)[C@@H]5CC[C@]43C)[C@@H]12 (stereo not given in full),79.2%,0.374% (active),61.8%,51.4%,57.4%,69.1%,80.8%,70.8%,77.9%,14.3%
O=C(CN1C(=O)c2ccccc2S1(=O)=O)Nc1nc(-c2cc3ccccc3oc2=O)cs1,108%,100%,101%,114%,105%,95.7%,102%,95.8%,99.8%,106%
